According to PubChem BioAssay (EPA / NIEHS):
The source made the active and inactive calls. The calls were made as follows: active = hit-call score of the fitted dose curve at least 0.9, where 1 is the maximum; inactive = score below 0.9.

target: Bile acid receptor (Homo sapiens) (UniProt Q96RI1); assay: ATG_IR1_CIS: Attagene CIS-FACTORIAL HepG2 Assay for human Nuclear Receptor Subfamily 1 Group H Member 4 (NR1H4), IR1 submotif (AID 2282946); settings: IR1 reporter transcription, actives raise or lower the signal
Description: ATG_CIS is a cell-based, multiplexed-readout assay that uses HepG2, a human liver cell line, with measurements taken at 24 hours after chemical dosing in a 24-well plate.ATG_IR1_CIS is one of 52 assay component(s) measured or calculated from the ATG_CIS assay. It is designed to make measurements of mRNA induction, a form of inducible reporter, as detected with fluorescence intensity signals by Reverse transcription polymerase chain reaction (RT-PCR) and Capillary electrophoresis technology.Data from the assay component ATG_IR1_CIS was analyzed into 1 assay endpoint. This assay endpoint, ATG_IR1_CIS, was analyzed with bidirectional fitting relative to DMSO as the negative control and baseline of activity. Using a type of inducible reporter, measures of mRNA for gain or loss-of-signal activity can be used to understand the reporter gene at the transcription factor-level as they relate to the gene NR1H4. Furthermore, this assay endpoint can be referred to as a primary readout, because this assay has produced multiple assay endpoints where this one serves a reporter gene function. To generalize the intended target to other relatable targets, this assay endpoint is annotated to the nuclear receptor intended target family, where the subfamily is non-steroidal.
Human liver HepG2 cells are transiently transfected with multiple reporter transcription units (MRTUs) in 6-well plates using FuGene 6 reagent (Roche; 3 ml FuGene/1 mg DNA). The MRTU constructs are regulated by a cis-regulating element (promoter). […] A major difference between the CIS and TRANS system is that in CIS activities of endogenous TFs are measured, whereas the TRANS assay evaluates changes in activities of exogenous, chimeric NR-Gal4 proteins. […] At the end of 24 hour incubation, total RNA was isolated using TriZol reagent (Invitrogen). The isolated RNA is then reverse-transcribed using oligo(dT) primer and Mo-MLV reverse transcriptase (Invitrogen) with DNAse I (Ambion) treatment for 30 min. The one-tenth of the produced cDNA was amplified by PCR using Taq DNA polymerase (Invitrogen) and two reporter sequence-specific primers. The PCR products were fluorescently labeled by primer extension with 6-arboxyfluorescein (6-FAM) 5'-labeled reporter sequence-specific primer (2 min at 95 C, 20 s at 68 C and 10 min at 72 C) and these products were digested with 5U of HpaI (New England Biolabs) for 2h at 37 C. The fragments were purified using Qiaquick PCR columns (Qiagen), analyzed on an ABI 3130xL genetic analyzer (Applied Biosystems) with peak positions identified by using a set of X-rhodamine (ROX)-labeled MapMarker1000 molecular weight standards (BioVentures). The raw capillary electrophoresis data was processed using Attagraph software (Attagene).

Bile acid receptor (Homo sapiens), sequence (Q96RI1 whole entry, looked up): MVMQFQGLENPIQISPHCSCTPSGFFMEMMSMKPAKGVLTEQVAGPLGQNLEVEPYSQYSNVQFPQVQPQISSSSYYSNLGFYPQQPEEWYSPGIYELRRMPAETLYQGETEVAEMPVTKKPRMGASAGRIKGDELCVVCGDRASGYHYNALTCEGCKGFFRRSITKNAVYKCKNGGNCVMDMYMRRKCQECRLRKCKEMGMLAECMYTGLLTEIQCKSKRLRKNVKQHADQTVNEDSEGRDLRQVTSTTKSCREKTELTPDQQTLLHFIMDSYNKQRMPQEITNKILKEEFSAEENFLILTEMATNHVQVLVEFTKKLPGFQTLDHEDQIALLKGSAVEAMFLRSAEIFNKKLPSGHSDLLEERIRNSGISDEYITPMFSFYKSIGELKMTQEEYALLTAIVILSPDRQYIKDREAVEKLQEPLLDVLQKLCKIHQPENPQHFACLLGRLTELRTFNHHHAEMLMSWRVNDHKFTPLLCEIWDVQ

Compound	outcome	AC50
CC1CC(=O)O1 (stereo not given)	inactive	
N#Cc1ccccc1N	inactive	
CCOc1ccc(N)cc1	inactive	
[F][Sn]([c]1ccccc1)([c]1ccccc1)[c]1ccccc1		1.24 µM (active)
Clc1cc(C(Cl)(Cl)Cl)cnc1Cl	inactive	
C=CCOC(F)(C(F)(F)F)C(F)(F)F	inactive	
CC(C)CP(=S)(S)CC(C)C	inactive	
O=C(NC(=O)c1c(F)cccc1F)Nc1ccc(Cl)cc1	inactive	
Cc1ccccc1OP(=O)(Oc1ccccc1)Oc1ccccc1		23.7 µM (active)
Cc1cc(C(F)(C(F)(F)F)C(F)(F)F)ccc1NC(=O)c1cccc(I)c1C(=O)NC(C)(C)CS(C)(=O)=O	inactive	
O=C(O)COc1cc(Cl)c(Cl)cc1Cl	inactive	
O=S(=O)(C(Cl)(Cl)Cl)C(Cl)(Cl)Cl	inactive	
[Cl][Sn]([c]1ccccc1)([c]1ccccc1)[c]1ccccc1	inactive	
O=C(Nc1ccc(Br)cc1)c1cc(Br)cc(Br)c1O		72.3 µM (active)
Oc1cccc(-c2ccccc2)c1	inactive	
Nc1ncn[nH]1	inactive	
CCCCC(CC)COC(=O)Cl (stereo not given)	inactive	
c1csc(-c2ccc(-c3cccs3)s2)c1	inactive	
C=CCOC(N)=O	inactive	
BrCc1ccc(Br)cc1	inactive	

Compound	outcome	AC50
CC1(C)COP(Oc2ccccc2)OC1	inactive	
O=C/C(Cl)=C(/Cl)C(=O)O		46 µM (active)
O=NN1CCCCCC1	inactive	
Clc1cnc(Oc2ccc(Oc3ncc(Cl)cc3Cl)cc2)c(Cl)c1	inactive	
CC(C)(COCC1CO1)COCC1CO1 (stereo not given)	inactive	
ClCCN1CCOCC1	inactive	
Cc1cc(C(C)(C)c2ccc(O)c(C)c2)ccc1O	inactive	
CCCSP(=S)(OCC)Oc1ccc(SC)cc1 (stereo not given)	inactive	
OC(c1ccc(Cl)cc1)(c1ccc(Cl)cc1)c1cccnc1		13.6 µM (active)
Cc1ccc(CCl)cc1	inactive	
N#Cc1ccccc1Cl	inactive	
CCOCn1c(-c2ccc(Cl)cc2)c(C#N)c(Br)c1C(F)(F)F		38.3 µM (active)
Cl[C@H]1OCCO[C@@H]1Cl	inactive	
CCCCS(=O)(=O)Cl	inactive	
Cc1ccc2nc3sc(=O)sc3nc2c1		25 µM (active)
CCCCC(CC)C(=O)Cl (stereo not given)	inactive	
C#C[C@]1(O)CC[C@H]2[C@@H]3CCC4=CC(=O)CC[C@]4(C)[C@H]3CC[C@@]21C	inactive	
CCCCOC(C)=O	inactive	
Nc1cccnc1	inactive	
O=C1C=CC(=O)c2ccccc21	inactive	
